In ChEMBL document CHEMBL3988442, “University of Dundee, Small-Polar-MMV Screening Library” (2021):
For some assays here: Potency and affinity values are given separately.

Columns and labels:
Design in all cases: scale not given: direction of the effect not stated beside the values
[1] = target: Protein translocase subunit SecA (Escherichia coli (strain K12)) (UniProt P10408); assay: Assay to Identify E. coli SecA ATPase Inhibitors; format: functional; conditions: 30 µM
[2] = target: T1, Ubiquitin-activating enzyme e1, putative (Leishmania donovani (strain BPK282A1)) (UniProt E9BSI1); assay: Leishmania donovani Ubiquitin Activating Enzyme (LdE1); format: functional; conditions: 30 µM
T1 sequence (whole entry): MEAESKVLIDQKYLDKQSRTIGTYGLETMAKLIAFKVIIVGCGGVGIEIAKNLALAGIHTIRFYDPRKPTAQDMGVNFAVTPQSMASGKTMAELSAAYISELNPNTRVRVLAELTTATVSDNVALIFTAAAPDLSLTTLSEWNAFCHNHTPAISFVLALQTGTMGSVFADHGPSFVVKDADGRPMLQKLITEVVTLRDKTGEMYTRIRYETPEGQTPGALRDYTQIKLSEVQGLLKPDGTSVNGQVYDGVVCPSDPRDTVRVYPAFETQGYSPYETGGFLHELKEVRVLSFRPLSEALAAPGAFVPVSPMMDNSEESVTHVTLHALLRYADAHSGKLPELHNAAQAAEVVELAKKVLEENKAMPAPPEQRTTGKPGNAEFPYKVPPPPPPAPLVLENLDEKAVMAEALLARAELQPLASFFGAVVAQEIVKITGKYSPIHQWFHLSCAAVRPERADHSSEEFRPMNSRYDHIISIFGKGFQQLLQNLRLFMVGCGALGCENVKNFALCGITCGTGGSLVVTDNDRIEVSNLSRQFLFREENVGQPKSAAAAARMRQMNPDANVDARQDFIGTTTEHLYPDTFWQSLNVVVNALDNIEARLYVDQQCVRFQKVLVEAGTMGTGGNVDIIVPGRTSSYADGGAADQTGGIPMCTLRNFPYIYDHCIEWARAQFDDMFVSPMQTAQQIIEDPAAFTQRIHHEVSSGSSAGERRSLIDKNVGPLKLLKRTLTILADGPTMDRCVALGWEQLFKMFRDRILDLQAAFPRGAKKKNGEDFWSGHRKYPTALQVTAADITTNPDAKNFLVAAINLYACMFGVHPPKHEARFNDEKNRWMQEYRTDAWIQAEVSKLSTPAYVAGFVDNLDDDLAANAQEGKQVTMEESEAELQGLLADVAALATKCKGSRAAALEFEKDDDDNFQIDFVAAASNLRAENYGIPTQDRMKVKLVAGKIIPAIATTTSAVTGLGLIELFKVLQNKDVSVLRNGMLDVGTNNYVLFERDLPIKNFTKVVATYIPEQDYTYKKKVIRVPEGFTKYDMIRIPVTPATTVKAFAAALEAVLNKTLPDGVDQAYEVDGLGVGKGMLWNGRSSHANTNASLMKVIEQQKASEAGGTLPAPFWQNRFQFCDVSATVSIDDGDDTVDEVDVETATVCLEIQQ

[3] = target: AMP-activated protein kinase, AMPK (Homo sapiens) (UniProt P54646+O43741+P54619+Q9UGJ0+Q9Y478+Q13131+Q9UGI9); assay: AMP-dependent Kinase enzyme assay. An in vitro enzyme assay that detects ADP turnover that is directly proportional to AMPK activity. This uses naive AMPK that is activated during the assay with MK-8722; format: functional; conditions: 30 µM
[4] = target: Sialic acid-binding Ig-like lectin 9 (Homo sapiens) (UniProt Q9Y336); assay: Hs-Siglec9 ALPHAscreen SOP 20170721; conditions: 10 µM
Sialic acid-binding Ig-like lectin 9 (Homo sapiens), sequence (Q9Y336 whole entry): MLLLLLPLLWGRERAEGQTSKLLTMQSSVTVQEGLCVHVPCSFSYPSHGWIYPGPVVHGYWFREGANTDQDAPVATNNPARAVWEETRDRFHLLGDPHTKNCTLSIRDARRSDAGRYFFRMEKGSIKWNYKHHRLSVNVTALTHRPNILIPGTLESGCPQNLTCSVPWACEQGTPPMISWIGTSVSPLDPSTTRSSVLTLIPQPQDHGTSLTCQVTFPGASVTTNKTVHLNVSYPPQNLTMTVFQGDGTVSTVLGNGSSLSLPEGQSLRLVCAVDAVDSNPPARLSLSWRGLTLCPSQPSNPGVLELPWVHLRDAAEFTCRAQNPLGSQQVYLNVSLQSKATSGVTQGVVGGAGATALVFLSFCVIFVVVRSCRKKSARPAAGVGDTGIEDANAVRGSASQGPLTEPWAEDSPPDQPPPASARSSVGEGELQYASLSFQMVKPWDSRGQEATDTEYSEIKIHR

[5] = system: Trypanosoma cruzi; assay: Trypanosoma cruzi phosphomannomutase and mannose-1-phosphate guanylyltransferase assay; format: functional; conditions: 10 µM
[6] = target: T2, Arginase-2, mitochondrial (Homo sapiens) (UniProt P78540); assay: in vitro enzyme assay to detect the production of urea directly proportional to the activity of Arginase II; format: functional; conditions: 33.3 µM; note: in the data most compounds retested in dose-response had high values
T2 sequence (whole entry): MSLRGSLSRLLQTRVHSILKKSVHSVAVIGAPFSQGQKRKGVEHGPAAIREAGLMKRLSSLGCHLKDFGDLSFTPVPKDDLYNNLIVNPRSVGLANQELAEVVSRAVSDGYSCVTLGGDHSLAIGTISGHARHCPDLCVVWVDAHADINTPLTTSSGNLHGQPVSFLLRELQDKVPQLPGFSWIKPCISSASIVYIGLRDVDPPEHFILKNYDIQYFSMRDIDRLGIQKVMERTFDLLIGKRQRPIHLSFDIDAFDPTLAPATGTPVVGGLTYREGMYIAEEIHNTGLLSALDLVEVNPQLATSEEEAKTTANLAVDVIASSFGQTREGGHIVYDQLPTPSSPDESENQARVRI

[7] = target: T3, Proteasome subunit beta (Trypanosoma cruzi) (UniProt O96673); assay: Trypanosoma cruzi proteasome chymotrypsin-like activity (TcProtChymo) assay.; note: in the data most compounds retested in dose-response had high values; format: functional; conditions: 9.37 µM
T3 sequence (whole entry): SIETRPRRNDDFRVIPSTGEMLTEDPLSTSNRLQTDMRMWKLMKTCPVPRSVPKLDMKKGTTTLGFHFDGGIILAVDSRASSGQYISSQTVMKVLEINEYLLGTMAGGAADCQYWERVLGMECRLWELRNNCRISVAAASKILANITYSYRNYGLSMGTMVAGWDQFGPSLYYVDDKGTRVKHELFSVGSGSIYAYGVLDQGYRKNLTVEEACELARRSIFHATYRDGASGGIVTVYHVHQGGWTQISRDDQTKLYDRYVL

[8] = species on record: Homo sapiens; assay: To identify inhibition of the IFN signalling (Jak-Stat) pathway via expression of an eGFP reporter gene under the control of an IFN-stimulated response element (ISRE) containing MxA promoter.; format: functional; conditions: 30 µM
[9] = target: T4, Tyrosyl-tRNA synthetase, putative (Trypanosoma cruzi (strain CL Brener)) (UniProt Q4DSP6); assay: Trypanosoma cruzi tyrosyl tRNA synthetase (TcYRS) _High Tyrosine SOP; format: functional; conditions: 30 µM; note: in the data most compounds retested in dose-response had high values
T4 sequence (whole entry): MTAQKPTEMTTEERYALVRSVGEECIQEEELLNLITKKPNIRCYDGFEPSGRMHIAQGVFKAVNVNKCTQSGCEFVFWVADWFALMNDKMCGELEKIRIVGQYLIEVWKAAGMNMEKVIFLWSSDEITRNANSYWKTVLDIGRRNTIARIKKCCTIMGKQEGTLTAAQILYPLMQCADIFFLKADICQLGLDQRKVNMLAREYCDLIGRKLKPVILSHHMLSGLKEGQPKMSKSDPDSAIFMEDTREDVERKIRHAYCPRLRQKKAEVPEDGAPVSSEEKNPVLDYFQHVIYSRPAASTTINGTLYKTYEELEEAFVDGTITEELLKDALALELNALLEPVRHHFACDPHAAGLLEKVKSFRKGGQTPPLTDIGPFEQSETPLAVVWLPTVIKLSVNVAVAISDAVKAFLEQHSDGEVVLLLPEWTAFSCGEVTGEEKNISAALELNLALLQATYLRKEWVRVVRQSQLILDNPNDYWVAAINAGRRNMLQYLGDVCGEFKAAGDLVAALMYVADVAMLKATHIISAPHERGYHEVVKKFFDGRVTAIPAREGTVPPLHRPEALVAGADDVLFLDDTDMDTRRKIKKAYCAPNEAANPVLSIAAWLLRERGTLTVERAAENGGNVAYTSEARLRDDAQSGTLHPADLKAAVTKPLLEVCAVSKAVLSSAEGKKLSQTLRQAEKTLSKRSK

[10] = target: T4, Tyrosyl-tRNA synthetase, putative (Trypanosoma cruzi (strain CL Brener)); assay: Trypanosoma cruzi tyrosyl tRNA synthetase (TcYRS) SOP; format: functional; conditions: 30 µM
[11] = target: Chromo domain-containing protein 1 (Saccharomyces cerevisiae (strain ATCC 204508 / S288c) (Baker's yeast)) (UniProt P32657); assay: ScCHD-1 Enzyme Inhibition Assay; format: functional; conditions: 30 µM; note: in the data most compounds retested in dose-response had high values
Chromo domain-containing protein 1 (Saccharomyces cerevisiae (strain ATCC 204508 / S288c) (Baker's yeast)), sequence (P32657 whole entry, the tested form may be a part): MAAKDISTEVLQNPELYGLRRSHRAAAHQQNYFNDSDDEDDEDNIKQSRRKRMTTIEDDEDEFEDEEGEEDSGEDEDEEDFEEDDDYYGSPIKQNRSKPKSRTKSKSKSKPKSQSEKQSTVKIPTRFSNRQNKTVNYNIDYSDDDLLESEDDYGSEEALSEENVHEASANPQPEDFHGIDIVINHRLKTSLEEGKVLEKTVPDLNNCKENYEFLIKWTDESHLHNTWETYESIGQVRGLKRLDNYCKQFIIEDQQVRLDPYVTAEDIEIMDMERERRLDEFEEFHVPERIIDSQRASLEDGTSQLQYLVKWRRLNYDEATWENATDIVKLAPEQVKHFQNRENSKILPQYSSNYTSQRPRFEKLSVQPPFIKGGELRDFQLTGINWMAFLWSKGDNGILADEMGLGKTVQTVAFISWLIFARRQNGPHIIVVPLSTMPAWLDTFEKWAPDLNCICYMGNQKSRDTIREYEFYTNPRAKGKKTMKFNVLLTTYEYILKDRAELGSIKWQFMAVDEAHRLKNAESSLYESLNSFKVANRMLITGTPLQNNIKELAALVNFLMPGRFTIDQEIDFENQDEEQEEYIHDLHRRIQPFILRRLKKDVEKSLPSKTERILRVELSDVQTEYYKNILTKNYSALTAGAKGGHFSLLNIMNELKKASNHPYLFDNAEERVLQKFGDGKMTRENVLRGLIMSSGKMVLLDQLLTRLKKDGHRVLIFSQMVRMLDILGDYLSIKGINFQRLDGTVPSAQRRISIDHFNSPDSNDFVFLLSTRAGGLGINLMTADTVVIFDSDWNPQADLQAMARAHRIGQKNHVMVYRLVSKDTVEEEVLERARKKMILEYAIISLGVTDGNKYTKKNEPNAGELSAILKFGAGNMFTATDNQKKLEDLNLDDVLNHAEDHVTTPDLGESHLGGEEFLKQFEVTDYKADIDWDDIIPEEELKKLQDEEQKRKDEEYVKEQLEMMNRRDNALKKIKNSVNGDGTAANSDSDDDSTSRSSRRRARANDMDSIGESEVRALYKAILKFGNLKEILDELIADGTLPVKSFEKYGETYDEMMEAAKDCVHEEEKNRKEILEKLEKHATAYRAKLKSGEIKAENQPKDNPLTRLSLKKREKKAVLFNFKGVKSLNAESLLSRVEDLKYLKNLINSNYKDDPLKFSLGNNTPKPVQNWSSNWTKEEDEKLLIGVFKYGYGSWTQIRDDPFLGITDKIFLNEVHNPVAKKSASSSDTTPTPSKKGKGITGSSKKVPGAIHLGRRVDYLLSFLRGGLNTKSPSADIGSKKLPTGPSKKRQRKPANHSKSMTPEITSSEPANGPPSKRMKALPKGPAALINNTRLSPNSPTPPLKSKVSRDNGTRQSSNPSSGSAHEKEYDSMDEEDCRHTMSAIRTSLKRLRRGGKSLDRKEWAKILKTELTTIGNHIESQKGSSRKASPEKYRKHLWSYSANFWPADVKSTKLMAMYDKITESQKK

Protein translocase subunit SecA (Escherichia coli (strain K12)), sequence (P10408 whole entry): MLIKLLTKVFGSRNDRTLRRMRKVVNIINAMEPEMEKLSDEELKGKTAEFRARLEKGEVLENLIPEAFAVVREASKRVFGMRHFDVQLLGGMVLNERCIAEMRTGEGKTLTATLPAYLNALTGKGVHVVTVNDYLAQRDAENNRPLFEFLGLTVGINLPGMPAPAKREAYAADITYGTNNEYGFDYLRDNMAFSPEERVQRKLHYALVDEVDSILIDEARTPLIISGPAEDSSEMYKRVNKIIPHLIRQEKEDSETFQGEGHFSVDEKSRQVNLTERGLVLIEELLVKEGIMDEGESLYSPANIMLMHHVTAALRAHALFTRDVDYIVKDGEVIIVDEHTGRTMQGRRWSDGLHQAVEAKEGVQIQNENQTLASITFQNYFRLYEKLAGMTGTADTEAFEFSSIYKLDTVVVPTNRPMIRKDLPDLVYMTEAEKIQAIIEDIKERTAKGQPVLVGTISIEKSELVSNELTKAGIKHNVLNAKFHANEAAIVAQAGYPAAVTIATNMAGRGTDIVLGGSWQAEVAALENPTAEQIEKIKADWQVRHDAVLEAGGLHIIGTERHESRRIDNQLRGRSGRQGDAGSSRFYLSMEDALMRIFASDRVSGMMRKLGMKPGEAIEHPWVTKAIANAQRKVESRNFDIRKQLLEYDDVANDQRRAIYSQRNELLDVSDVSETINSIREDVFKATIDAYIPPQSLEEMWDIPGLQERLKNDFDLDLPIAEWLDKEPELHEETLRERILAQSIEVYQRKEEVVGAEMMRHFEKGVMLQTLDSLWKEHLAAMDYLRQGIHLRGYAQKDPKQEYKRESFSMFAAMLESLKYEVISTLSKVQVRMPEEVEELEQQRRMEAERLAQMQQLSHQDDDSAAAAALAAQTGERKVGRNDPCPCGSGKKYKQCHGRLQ

Compound	Percent Effect [1]	Percent Effect [2]	Percent Effect [3]	Percent Effect [4]	Percent Effect [5]	Percent Effect [6]	Percent Effect [7]	Percent Effect [8]	Percent Effect [9]	Percent Effect [10]	Percent Effect [11]
COC(=O)c1ccoc1COC(=O)CCc1ccc(OC)c(OC)c1	-0.0167%	-5.26%	11.1%	1.57%	-3.99%	0%	13.7%	-9.69%	0%	-20.8%	1.64%
COCCCN1CCC(NC(=O)C(C)C)CC1	-6.61%	-2.74%	-0.488%	-2.06%	-5.16%	-2%	6.76%	24.5%	0%	-1.24%	-2.64%
N#Cc1c(F)cccc1N1CCC(NS(=O)(=O)c2cccs2)CC1	0.0864%	-11%	24.6%	-2.85%	-9.6%	-0.455%	14%	34.2%	-15.1%	-20%	-4.33%
CCc1ccc(CN2C[C@@H]3OCCN(c4ccnc(N(C)C)n4)[C@@H]3C2)o1	-1.43%	5.48%	-0.72%	13.7%	1.98%	-13.6%	7.28%	82.1%	5.21%	-3.7%	-4.54%
COC(=O)c1cccn1C1CCN(C(=O)c2cc(F)ccc2F)CC1	-4.16%	13%	1.19%	0.495%	4.87%	-6.76%	3.04%	19.8%	5.83%	14.6%	-9.49%
Cc1cc(C)cc(OCCC(=O)N2CCOCC2c2ncon2)c1 (configuration not stated)	-7.26%	2.7%	-4.41%	6.93%	-5.11%	-1.29%	-1.62%	4.3%	2.97%	11%	0.318%
CN1Cc2c(C(=O)Nc3cccnc3)ncn2-c2ccccc2S1(=O)=O	-1.38%	-5.48%	-2.46%	4.18%	0%	-4.39%	7.79%	-3.68%	0%	6.17%	0.964%
Cc1nc(Nc2ncccn2)cc(C2CCCN2CC(C)C)n1 (configuration not stated)	-6.07%	5.33%	4.6%	-0.413%	-1.38%	-2.56%	-1.5%	0.824%	2.13%	6.41%	-1.78%
CCc1ccc(NC(=O)N2C[C@H]3C[C@H](C(=O)NC)[C@@H](C2)O3)cc1	0.946%	2.6%	6.04%	-3.01%	-0.0986%	0.645%	5.4%	11.2%	1.06%	6.41%	93.4%
Cc1noc(C)c1CN1CC[C@H]2OCC[C@@H](C(=O)N3CCCO3)[C@@H]2C1	-8.03%	16%	-5.74%	-1.2%	5.02%	-43.5%	14.7%	-8.37%	-1.04%	2.5%	-6.96%
CC(C)N(CC(N)=O)Cc1csc(Cc2ccccc2)n1	-3.88%	12.7%	0.223%	-4.46%	-6.7%	0%	5.82%	41.7%	-1.48%	11.4%	-6.32%
CC(C)(C)c1nc(CN2CCCC2CCc2ccccc2)no1 (configuration not stated)	-4.12%	-2.6%	4.97%	-2.77%	-6.18%	-0.712%	-5.91%	27.2%	0.971%	-14.6%	1.21%
CN(C)C(=O)COC[C@]12COC[C@H]1CN(CC1CCC1)C2	1.38%	2.7%	-10.5%	19.2%	4.79%	6.7%	7.12%	8.3%	2.15%	3.7%	-9.34%
Cc1oncc1C(=O)N1CCC2(CC1)CC(c1ccccc1)C(=O)N2C (configuration not stated)	-3.51%	-16%	-4.85%	1.07%	3.28%	-47.1%	7.69%	-5.26%	-37.5%	-62.5%	-5.13%
Cc1cc(NC(=O)CN2CCc3cnc(C)nc3C2)on1	-3.81%	5.26%	-27.9%	2.68%	7.75%	1.8%	9.39%	-5.85%	8.37%	16.1%	-7.97%
Cc1ccc(C(=O)N2CCn3cc(CN(C)Cc4ccco4)nc3C2)o1	2.2%	0%	3.27%	0.0829%	-4.24%	3.23%	3.13%	0.489%	1.06%	3.85%	105%
Cc1cccc(N2CC[C@@H]3CN(C(=O)c4ccco4)CCO[C@@H]3C2)n1	-3.29%	10.7%	10.8%	3.1%	-3.15%	4.89%	9.78%	6.1%	7.45%	14.1%	-6.54%
Cn1ncc2c1NC(=O)CC2c1ccc(Cl)cc1Cl (configuration not stated)	-0.731%	2.63%	4.33%	1.29%	-8.67%	-1.18%	11.8%	18%	0%	2.6%	-4.32%
CC(=O)N1CC(=O)N(c2ccccc2)CC12CCN(Cc1cccs1)C2 (configuration not stated)	-0.462%	16%	-5.96%	8.98%	2.51%	-36.4%	7.69%	-11.1%	5.21%	27.5%	-7.74%
O=C(c1ccsc1)N1CCc2c(CNc3ncccn3)n[nH]c2C1	-4.87%	10.7%	4.32%	1.51%	6.95%	-44.6%	1.88%	9.05%	-1.04%	7.5%	-6.05%
CCOc1ccc(NC(=O)CN2CCN(c3nccn3C)CC2)cc1	0.133%	10.4%	0.177%	-1.93%	7.79%	-3.23%	15.5%	-6.28%	9.52%	14.1%	-9%
CC(=O)N1CCCN(C(=O)NCCc2ccc(Cl)s2)CC1	-2.98%	-1.27%	2.05%	0.11%	2.97%	-4.95%	6.35%	15.8%	3.12%	7.59%	7.14%
